A selection: hits, their analogues and other compounds. The true share with any hit is near 1.6%.
KCNQ2 inh: rat KCNQ2 potassium channel inhibitors, primary screen, cell-based, CHO-K1, FluxOR thallium flux, B-score. 20 min; hits give low values. B-score at 10 µM. 310,000 compounds, 1.1% hits. AID 2156, 2009;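 active means fluorescence ratio B-score at most minus 3 library SDs, with starting brightness B-score within 2 library SDs, cut at about -5.5 in these data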
KCNQ2 enhance: potentiators of rat KCNQ2 potassium channel; 310,000 compounds, 0.54% hits; Potassium voltage-gated channel subfamily KQT member 2 (Rattus norvegicus), O88943; B-score at 10 µM; AID 2239, 2010; CHO-K1 KCNQ2, FluxOR thallium flux fluorescence; hits give high values;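 active means fluorescence ratio B-score at least 3 SD of library B-scores, with initial fluorescence B-score within 3 of them, cut at about 5.3 in these data; same plate scores as AID 2156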;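 further: B-score of peak minus minimum over baseline fluorescence ratio after K+ and Tl+ stimulus; positive B-score means potentiation of KCNQ2 with more thallium influx and brighter signal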
Kir21 confirm: mouse Kir2.1 channel blockers, retest, confirmation, cell-based, FluxOR thallium flux, duplicate; shares compounds with KCNQ2 enhance; Tl flux remaining, % of negative control (hits give low values), % at 10 µM; AID 2032, 2009; Kir2.1-expressing cells, FluxOR thallium flux fluorescence; hits give low values; 2,300 compounds, 41% hits;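 active means Primary-screen hit whose thallium flux fell at least 3 control SD below untreated wells in both duplicates, with normal baseline fluorescence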;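 further: 0% = blank wells without stimulus and 100% = stimulated no-compound controls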
HEK293 ctr: alters thallium flux in parental HEK293 cells, Kir2.1 counter-screen; FluxOR thallium flux fluorescence; 0% = unstimulated blank wells; shares compounds with KCNQ2 enhance; FluxOR signal as % of negative control (100 = no effect), % at 10 µM; 2,300 compounds, 19% hits;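 active means dye signal at least 3 control SD above or below untreated wells in both duplicates, raw fluorescence within 3, either direction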;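 further: percent is based on the flux ratio of peak minus minimum fluorescence over baseline F0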
CHO-K1 Tl ctr: nonspecific thallium flux increase in parental CHO-K1, confirmation, counter-screen for KCNQ2 potentiator project, cell-based, FluxOR thallium flux, duplicate. shares compounds with KCNQ2 enhance. parental CHO-K1 cells, FluxOR thallium flux fluorescence; zero = vehicle mean+3SD, 100% = vehicle-minus-blank window. activity increase over 3SD of controls, % at 10 µM. 1,200 compounds, 43% hits;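 active means signal rise of at least 3 SD above the untreated control mean, in both duplicate wells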;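 further: counter screen of KCNQ2 potentiator hits so any rise reflects channel-independent effects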
KCNQ1 sel pot: human KCNQ1 channel potentiation off-target, confirmation, selectivity assay for KCNQ2 potentiator project, cell-based, CHO, FluxOR thallium flux | shares compounds with KCNQ2 enhance | CHO KCNQ1 stable, FluxOR thallium flux fluorescence; beyond 3SD, as % of vehicle-control signal | activation over 3SD threshold, % at 10 µM | 1,200 compounds, 28% hits;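 active means fluorescence ratio rise of at least 3 SD of vehicle wells above their mean, in both replicate wells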;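 further: 0% = vehicle mean plus 3 SD and 100% = vehicle minus unstimulated blank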
Target sequence (P51787 whole entry, looked up): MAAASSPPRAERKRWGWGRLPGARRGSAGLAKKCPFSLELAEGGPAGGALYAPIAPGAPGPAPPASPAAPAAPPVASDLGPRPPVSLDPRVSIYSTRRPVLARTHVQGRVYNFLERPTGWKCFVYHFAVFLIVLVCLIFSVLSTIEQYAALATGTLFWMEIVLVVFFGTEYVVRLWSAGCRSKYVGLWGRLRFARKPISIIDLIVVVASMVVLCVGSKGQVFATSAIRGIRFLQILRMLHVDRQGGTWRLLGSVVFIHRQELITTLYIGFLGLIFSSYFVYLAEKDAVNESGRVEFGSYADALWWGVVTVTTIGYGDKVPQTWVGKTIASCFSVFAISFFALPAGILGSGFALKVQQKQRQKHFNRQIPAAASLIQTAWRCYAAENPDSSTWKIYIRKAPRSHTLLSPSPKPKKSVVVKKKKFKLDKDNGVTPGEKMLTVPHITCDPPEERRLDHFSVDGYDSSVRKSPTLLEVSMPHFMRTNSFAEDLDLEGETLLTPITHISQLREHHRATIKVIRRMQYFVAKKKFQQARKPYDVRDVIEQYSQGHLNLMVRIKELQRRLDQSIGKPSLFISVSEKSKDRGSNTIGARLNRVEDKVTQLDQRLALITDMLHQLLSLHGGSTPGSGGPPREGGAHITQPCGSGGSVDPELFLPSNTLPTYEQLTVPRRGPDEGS
KCNQ2 pot conf: rat KCNQ2 channel potentiators, confirmation, cell-based, CHO, FluxOR thallium flux, duplicate. shares compounds with KCNQ2 enhance. CHO-KCNQ2 cells, FluxOR thallium flux fluorescence. potentiation, less the hit threshold, % at 10 µM. 1,200 compounds, 68% hits;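 active means fluorescence ratio rising 3 SD or more over the vehicle control mean in both replicates, plus primary screen hit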;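 further: peak minus minimum thallium fluorescence divided by baseline after K/Tl stimulus; 0% = vehicle mean plus 3 SD and 100% = vehicle minus unstimulated blank difference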
Kir21 spec: mouse Kir2.1 channel activation off-target, confirmation, selectivity assay for KCNQ2 potentiator project, cell-based, HEK293, FluxOR thallium flux. shares compounds with KCNQ2 enhance. HEK293 Kir2.1, FluxOR thallium flux fluorescence. activity over 3SD threshold, % at 10 µM. 1,200 compounds, 2% hits. AID 2345, 2010;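 active means fluorescence ratio rise of at least 3 SD above the vehicle-control mean, seen in both replicates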;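 further: 0% = vehicle mean plus 3 SD and 100% = vehicle minus no-stimulus blank window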
KCNQ2 W236L MoA: potentiators of retigabine-insensitive KCNQ2 W236L, mechanism study for KCNQ2 potentiator project, cell-based, rat KCNQ2 W236L, CHO, automated patch clamp; shares compounds with KCNQ2 enhance; automated patch clamp current; current increase over 3SD of negative controls (%), hits give high values, % at 25 µM; 940 compounds, 10% hits; AID 2558, 2010;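 active means current increase at least 3 SD of the untreated controls above them in both duplicate recordings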
Starred values were filed as active, the others as inactive.

How did O=C(c1cccnc1)N1N=C(C2CC2)CC1(O)C(F)(F)F (centres undefined) do in these assays?
KCNQ2 inh: inactive; KCNQ2 enhance: 1.57

How did COc1ccc(C(C)NC(=O)CC23CC4CC(CC(C4)C2)C3)cc1 (centres undefined) do in these assays?
KCNQ2 inh: inactive; KCNQ2 enhance: 5.66*; Kir21 confirm: inactive; HEK293 ctr: inactive; CHO-K1 Tl ctr: -10.6; KCNQ1 sel pot: -9.9; KCNQ2 pot conf: -3.4; Kir21 spec: -51.9; KCNQ2 W236L MoA: inactive

Results for O=C(NC(=S)Nc1ccccc1)c1cc(-c2ccccc2)nc2ccccc12 ?
KCNQ2 inh: inactive; KCNQ2 enhance: 16.9*; Kir21 confirm: inactive; HEK293 ctr: 131.0%*; CHO-K1 Tl ctr: -13.1; KCNQ1 sel pot: -20.7; KCNQ2 pot conf: 1.7*; Kir21 spec: -33.8; KCNQ2 W236L MoA: inactive

How did COc1ccccc1NC(=O)COc1ccc2ccccc2c1 do in these assays?
KCNQ2 inh: inactive

Results for CC12CCC(C(=Nc3ccc(N=C4C(=O)C5(C)CCC4C5(C)C)cc3)C1=O)C2(C)C ?
KCNQ2 inh: inactive

What do the screens show for `COC(=O)c1ccc(C)c(NC(=S)NCc2ccc(Cl)cc2)c1`?
KCNQ2 inh: inactive; KCNQ2 enhance: 0.41

Results for Cc1cc(O)c(C(C)C)cc1NS(=O)(=O)c1ccccc1 ?
KCNQ2 inh: inactive; Kir21 confirm: 45.0%*; HEK293 ctr: inactive

What do the screens show for `O=C(O)c1cc(-c2ccc(Br)s2)nc2ccccc12`?
KCNQ2 inh: inactive

What do the screens show for `Cc1cc(C(=O)NNC(=O)Nc2cccc(C(F)(F)F)c2)no1`?
KCNQ2 inh: inactive; KCNQ2 enhance: 1.46

What do the screens show for `CCOC(=O)Cn1c(=N)n(CCOc2ccc(OC)cc2)c2ccccc21`?
KCNQ2 inh: inactive

Results for COc1cc2c(cc1OC)C(CSc1ccccc1C(=O)O)=NC(C)(C)C2 ?
KCNQ2 inh: inactive

What do the screens show for `CCOC(=O)c1csc(N/N=C2\CCc3ccccc32)n1`?
KCNQ2 inh: inactive; KCNQ2 enhance: 2.86

What do the screens show for `O=C(CC12CC3CC(CC(C3)C1)C2)NCC(c1ccc(F)cc1)N1CCOCC1` (centres undefined)?
KCNQ2 inh: inactive; KCNQ2 enhance: 11.2*; Kir21 confirm: inactive; HEK293 ctr: inactive; CHO-K1 Tl ctr: -13.3; KCNQ1 sel pot: -14.9; KCNQ2 pot conf: 35.5*; Kir21 spec: -49.3; KCNQ2 W236L MoA: inactive

How did Cc1cc2cc(C(c3nnnn3C(C)(C)C)N(Cc3ccco3)CC3CCCO3)c(=O)[nH]c2cc1C (centres undefined) do in these assays?
KCNQ2 inh: inactive; KCNQ2 enhance: 0.49

How did O=[N+]([O-])c1ccc(Oc2cc(NC3CCCCCCC3)c([N+](=O)[O-])cc2[N+](=O)[O-])cc1 do in these assays?
KCNQ2 inh: inactive

What do the screens show for `O=C(O)CCSc1nnnn1-c1ccccc1`?
KCNQ2 inh: inactive; KCNQ2 enhance: 0.41

What do the screens show for `O=C(NN1CC(C(=O)OCc2ccc(Br)cc2)CC1=O)c1ccccc1` (centres undefined)?
KCNQ2 inh: inactive; KCNQ2 enhance: 9.73*; Kir21 confirm: inactive; HEK293 ctr: inactive; CHO-K1 Tl ctr: 12.8*; KCNQ1 sel pot: -17.0; KCNQ2 pot conf: 55.4*; Kir21 spec: -27.3; KCNQ2 W236L MoA: 3.6%*

How did O=C1C(Cc2c[nH]c3ccccc23)NC(=S)N1Cc1ccccc1 (centres undefined) do in these assays?
KCNQ2 inh: inactive; Kir21 confirm: 48.0%*; HEK293 ctr: inactive

What do the screens show for `O=C(NCc1cccnc1)C(=O)NCC(c1ccco1)N1CCN(c2ccccc2)CC1` (centres undefined)?
KCNQ2 inh: inactive; KCNQ2 enhance: 1.07

What do the screens show for `COc1ccc(-c2cc(C(=O)Nc3c(C)nn(Cc4ccccc4Cl)c3C)no2)cc1`?
KCNQ2 inh: inactive

What do the screens show for `COc1ccc(/C=C2/SC(=O)N(CCC(=O)Nc3ccc(C)cc3)C2=O)cc1OC`?
KCNQ2 inh: inactive; KCNQ2 enhance: 0.85

What do the screens show for `O=c1c(CN2CCN(Cc3ccccc3)CC2)coc2ccc(Cl)cc12`?
KCNQ2 inh: inactive

How did Cc1cc(C)c(OCCCCNCc2ccccc2)c(Cl)c1 do in these assays?
KCNQ2 inh: inactive; Kir21 confirm: 12.0%*; HEK293 ctr: inactive

What do the screens show for `Cc1cc(C)c(C#N)c(N2CCN(c3ccccc3)CC2)n1`?
KCNQ2 inh: inactive

Results for COc1cc(S(=O)(=O)N2CCOCC2)ccc1NC(=O)CSc1nnc(N)s1 ?
KCNQ2 inh: inactive

What do the screens show for `CCOC(=O)CCc1c(C)n(CC)c2ncnn2c1=O`?
KCNQ2 inh: inactive; KCNQ2 enhance: 0.92

Bioassay records as filed in PubChem BioAssay.
